Screens from PubChem.
TrxR1 inh: rat TrxR1 inhibition; O89049; recombinant rTrxR1, NADPH fluorescence consumption, selenite substrate; Potency, µM (titrated, usually from 114 µM), usual class: inhibitors; actives 1% (n = 390,000); also: nearly all actives have a fitted effect of over 65% in size
Target sequence (O89049 whole entry, looked up): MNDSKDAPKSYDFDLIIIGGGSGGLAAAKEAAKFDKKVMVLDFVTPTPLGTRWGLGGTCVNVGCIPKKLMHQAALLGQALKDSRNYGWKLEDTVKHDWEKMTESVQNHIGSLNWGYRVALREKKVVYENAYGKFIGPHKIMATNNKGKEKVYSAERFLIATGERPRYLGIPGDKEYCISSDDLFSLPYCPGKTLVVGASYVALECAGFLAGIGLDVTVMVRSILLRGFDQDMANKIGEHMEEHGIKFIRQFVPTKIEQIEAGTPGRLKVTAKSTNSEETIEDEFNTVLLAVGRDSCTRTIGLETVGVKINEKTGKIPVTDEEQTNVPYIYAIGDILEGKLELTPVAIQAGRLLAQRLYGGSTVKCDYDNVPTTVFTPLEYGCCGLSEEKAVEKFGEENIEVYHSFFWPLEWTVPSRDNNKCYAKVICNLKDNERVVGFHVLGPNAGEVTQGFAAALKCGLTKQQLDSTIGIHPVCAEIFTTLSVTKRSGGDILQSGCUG
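Rat TrxR1 (90 nM in the dispensed reagent) was pre-reduced with 400 uM NADPH for 5 min at room temperature, then incubated with compound for 15 min. After 400 uM selenite was added, NADPH fluorescence (Ex 340/Em 450 nm) was followed for 8 min.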
TrxR1 substrate: is turned over as a substrate by rat TrxR1; AID 588456; actives 0.01% (n = 390,000); O89049; Potency, µM (series often up to 114 µM); purified TrxR1 substrate turnover, NADPH consumption readout; also: nearly all actives have a fitted effect of over 50% in size
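Rat TrxR1, dispensed at 90 nM, was prereduced with 400 uM NADPH (final) for 5 min at ~22 deg C, then incubated with compound 15 min before 400 uM selenite. A first-read NADPH fluorescence drop versus no-compound background flagged substrates.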
Coupling enz: counter-screen for Giardia aldolase inhibitors: coupling enzyme system | coupling enzyme system counterscreen, AmpLite Red fluorescence | activity change, negative = inhibition, % at 58.2 µM, hits read low | actives 0.67% (n = 290,000) | AID 2472; in the data active = activity change below about -30%
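Fluorescence at 525 nm excitation and 598 nm emission measured inhibition of the coupled detection system without aldolase. Compounds (at 57.5 uM final) were preincubated 10 min at room temperature with coupling enzyme reagent before a 20 min substrate/AmpLite Red step.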
GALK inhibitor: inhibitors of human galactokinase; AID 1868; P51570; actives 0.007% (n = 270,000); Potency, µM (top dose mostly 57.5 µM), usual class: inhibitors; Purified GALK, Kinase-Glo residual ATP luminescence
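GALK at 5 nM final was combined with compound, 35 uM ATP and 100 uM galactose in HEPES pH8.0 with MgCl2 and DTT. The reaction ran one hour at room temperature before luminescent ATP detection.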
USP1 inh: USP1/UAF1 (human) deubiquitinase inhibition. O94782. recombinant USP1/UAF1, Ub-Rhodamine cleavage fluorescence. Potency, µM (series often up to 57.1 µM), usual class: inhibitors. actives 0.23% (n = 390,000). AID 743255; also: nearly all actives have a fitted effect of over 60% in size
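High-throughput fluorogenic screen: 1nM USP1/UAF1 complex, Ub-Rho substrate 150nM final, 50mM HEPES pH 7.8 with 0.5mM EDTA, 0.1 mg/ml BSA, 1mM TCEP and 0.01% Tween-20.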
Hits are given with their value; . = inactive; ? = inconclusive; / = no result shown; [ ] = remark or other dose. An excerpt weighted towards active compounds, which were near 1.5% of everything screened. Unless noted, calls follow the shape of the dose curve; as a rule, active = well fitted curve in the direction sought with a large enough effect; inconclusive = small, poorly fitted or top-dose-only effect, or another doubt; inactive = no such curve, though single readings can be large; an effect the other way counts as inactive or inconclusive.

SMILES | TrxR1 inh | TrxR1 substrate | Coupling enz | GALK inhibitor | USP1 inh
O=C(CCCOc1ccc(Cl)cc1Cl)N/N=C/c1cccc([N+](=O)[O-])c1 | . | . | -38.8 | . | ?
CC(N=Cc1cc([N+](=O)[O-])ccc1O)c1ccccc1 (stereo not given) | . | . | . | . | .
O=C(CSc1nnc(-c2ccc(Cl)cc2)n1Cc1ccco1)c1cccs1 | 35µM | . | . | . | ?
Cc1cccc(-c2nc(CS(=O)CC(=O)NC3CCCC3)c(C)o2)c1 (stereo not given) | ? | . | . | . | .
CN(C)c1ccc(/C=C/c2ccnc3ccccc23)c(F)c1 | . | . | / | / | /
O=c1[nH]c(N2CCOCC2)cc2ccccc12 | . | . | / | / | 10µM
O=c1c2ccccc2nc2n1CCCS2 | . | . | . | . | .
Cc1ccc(NC2=CC(=O)C(=O)c3ccccc32)c(C)c1 | . | . | / | / | 32µM
COc1ccc(C(C(=O)NC2CCCCC2)N(C(=O)CCl)c2ccc(C)cc2)cc1 (stereo not given) | . | . | . | . | .
CN(C)c1ccc(NC(=O)CSCc2nc3c(nnn3Cc3ccc(F)cc3)c(=O)[nH]2)cc1 | . | . | -36 | . | .
O=C1NC2c3ccccc3CC2O1 (stereo not given) | . | . | . | / | .
COc1ccc(C(=O)NCCS(=O)(=O)NCc2ccc(C)cc2)cc1 | . | . | / | / | .
O=c1c(C(c2ccc(O)cc2)c2c(O)nc3n(c2=O)CCS3)c(O)nc2n1CCS2 | 3.16µM | . | . | . | .
COc1ccc(OCc2cn(CC(=O)c3ccc(O)cc3)nn2)cc1 | . | . | / | / | .
Cc1cc(C(=O)CCl)c(C)n1-c1c(C)n(C)n(-c2ccccc2)c1=O | 8.91µM | . | . | . | .
O=S(=O)(NCC(c1ccco1)S(=O)(=O)c1cccs1)c1ccccc1 (stereo not given) | 16µM | . | / | / | .
Cn1ncc([N+](=O)[O-])c1C(=O)N/N=C/c1cccc([N+](=O)[O-])c1 | . | . | -35.2 | . | .
O=[N+]([O-])C(/C=C(/Cl)[N+](=O)[O-])=C(N1CCCCC1)N1CCCCC1 | 7.9µM | . | . | . | .
O=[S+]([O-])([O-])c1ccc2c(c1)cc([S+](=O)([O-])[O-])c1nn(-c3ccc(/C=C/c4ccc(-n5nc6c([S+](=O)([O-])[O-])cc7cc([S+](=O)([O-])[O-])ccc7c6n5)cc4[S+](=O)([O-])[O-])c([S+](=O)([O-])[O-])c3)nc12 | . | . | / | / | /
CC(c1ccccc1)C1CC(=O)N(c2ccccc2)C1=O (stereo not given) | . | . | . | . | .
CCOc1ccc(/C=C/c2ccnc3ccccc23)cc1OCC | . | . | / | / | /
COc1ccc(C(=O)CSc2nnc(-c3cccnc3)n2Cc2ccco2)cc1 | 50µM | . | . | . | .
O=C(CSc1ccc(-c2ccco2)nn1)c1cccc([N+](=O)[O-])c1 | 15.8µM | . | . | . | .
CC(=O)c1nnn(-c2nc(C#N)nc(N3CCOCC3)n2)c1C | . | .[0.0914 µM] | / | / | /
CCOC(=O)CSC1=NC(=O)/C(=C\c2ccc(OC(C)=O)cc2)S1 | 8.9µM | . | . | . | .
SMILES | TrxR1 inh | TrxR1 substrate | Coupling enz | GALK inhibitor | USP1 inh
O=C(c1ccc2c(=O)n(CC3CCCO3)c(=S)[nH]c2c1)N1CCN(C(=O)c2ccco2)CC1 (stereo not given) | ? | . | / | / | /
COC(CN(C(=O)CCl)C(C(=O)NC1CCCCC1)c1ccc(C)cc1)OC (stereo not given) | 40µM | . | . | . | .
C=CC1=C2C=C(C3CC3)N(C3CCCC3)C=C2C(=O)C(C)(OC(=O)c2ccco2)C1=O (stereo not given) | / | / | -42 | / | /
COc1c(-c2coc3cc4c(cc3c2=O)CC(O)C(C)(C)O4)ccc2c1C=CC(C)(C)O2 (stereo not given) | / | / | . | / | /
COc1ccc(C(=O)NCS(=O)(=O)c2ccc(C)cc2)cc1 | 28µM | . | . | . | .
CCOC(=O)NC1(NC(C)C)Oc2ccccc2O1 | . | . | . | . | .
CCOC(=O)C1=C(c2ccccc2)N=c2s/c(=C\c3cc(OC)c(OC)c(OC)c3)c(=O)n2C1c1cccs1 (stereo not given) | . | . | . | . | 22µM
COC(=O)c1ccc([C@@H]2Nc3c(OC)ccc(C)c3[C@@H]3C=CC[C@@H]32)cc1 | 56µM | . | / | / | .
COc1ccc2[nH]c(=O)c(CNc3cccc(C)c3)cc2c1 | . | . | -38.9 | . | .
CN(C)c1ccc(/C=C2/CCc3ccccc32)cc1 | . | . | / | / | /
CC(=O)OCCCNc1cc(SCc2ccco2)c2nonc2c1[N+](=O)[O-] | 2.5µM | . | . | . | .
Cc1cccc(NC(=S)NC(=O)CCc2ccccc2)c1C | ? | . | . | . | .
